In PubChem BioAssay (NCATS):
Records with an inconclusive call do not appear. A number with no mark means an inactive call. Active and inactive are the calls of the source. Calls come from the whole dose curve; as a rule, active = well fitted curve in the direction sought with a large enough effect; inconclusive = small, poorly fitted or top-dose-only effect, or another doubt; inactive = no such curve, though single readings can be large; an effect the other way counts as inactive or inconclusive.

Assays:
OV90 = experiment: Primary qHTS to identify gynecologic anti-cancer compounds using libraries of approved drugs and bioactive compounds (AID 1345084); settings: Gynecologic cancer cell panel viability, ATPlite luminescence, 48 h; series mostly up to 57.5 µM; note: nearly all actives have a fitted effect of over 55% in size
How it was run: (§1)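 Luminescence from the ATPlite ATP-monitoring reagent indicates viable cell number; lower signal means cytotoxicity. Cells received compound 16 h after seeding and were exposed for 48 h across five concentrations.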

HeLa = experiment: as above; settings: Gynecologic cancer cell panel viability, ATPlite luminescence, 48 h; series mostly up to 57.5 µM
How it was run: as §1

PA-1 = experiment: as above; settings: Gynecologic cancer cell panel viability, ATPlite luminescence, 48 h; series mostly up to 57.5 µM
How it was run: as §1

Tov112D = experiment: as above; settings: Gynecologic cancer cell panel viability, ATPlite luminescence, 48 h; series mostly up to 57.5 µM
How it was run: as §1

Es-2 = experiment: as above; settings: Gynecologic cancer cell panel viability, ATPlite luminescence, 48 h; series mostly up to 57.5 µM
How it was run: as §1

SKOV3 = experiment: as above; settings: Gynecologic cancer cell panel viability, ATPlite luminescence, 48 h; series mostly up to 57.5 µM
How it was run: as §1

Tov-21-G = experiment: as above; settings: Gynecologic cancer cell panel viability, ATPlite luminescence, 48 h; series mostly up to 57.5 µM
How it was run: as §1

[1] = qHTS assay to identify inhibitors of the type 1 interferon - major histocompatibility complex class I in skeletal muscle: Counter screen cell viability and HiBit confirmation (AID 1347412); settings: iHSKM muscle cells + IFN-b, HiBiT or CellTiter-Glo, 24 h; for activity change, negative = inhibition: at 45.9 µM (top of the series); for all read-outs here: nearly all actives have a fitted effect of over 60% in size
How it was run: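 CRISPR HLA-B*08:01-HiBit immortalized human myoblasts (C25cl48) stimulated with 4 ng/ml IFN-beta and compounds (12-point 1:3, top 46 uM final) for 24 h at 37 C. Duplicate plates read by HiBit lytic luminescence or CellTiter Glo ATP.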

Hek293T = experiment: Primary qHTS to identify gynecologic anti-cancer compounds using libraries of approved drugs and bioactive compounds (AID 1345084); settings: Gynecologic cancer cell panel viability, ATPlite luminescence, 48 h, control line for the selectivity index; series mostly up to 57.5 µM; note: nearly all actives have a fitted effect of over 55% in size
How it was run: as §1

JEG-3 = experiment: as above; settings: Gynecologic cancer cell panel viability, ATPlite luminescence, 48 h; series mostly up to 57.5 µM
How it was run: as §1
% is set by controls: 0 for no effect and ±100 for the full control effect; potency is the fitted concentration of half-maximal effect.

With `Cc1ccc(C(=O)N(CCCN)C(c2oc3cc(Cl)ccc3c(=O)c2Cc2ccccc2)C(C)C)cc1` (centres undefined) the Potency (OV90) was “inactive”.
In the case of `CC(=O)NC1=NN(C(C)=O)C(C)(c2ccccc2)S1` (centres undefined), the Potency (HeLa) is reported as 14.1 µM (active), the Potency (OV90) is reported as “inactive” and the Potency (PA-1) is reported as 3.98 µM (active). For the same molecule, the Potency (Tov112D) was 3.16 µM (active).
With `CCCCC1CCN(CCCC(=O)c2ccccc2C)CC1` the Potency (Es-2) was “inactive”, the Potency (HeLa) was “inactive” and the Potency (SKOV3) was “inactive”. The Potency (Tov-21-G) was “inactive”.
With `CCN1CCN(Cc2ccc(NC(=O)Nc3ccc(Oc4cc(NC)ncn4)cc3)cc2C(F)(F)F)CC1` the Potency ([1]; HiBiT) was 5.57 µM (active) and the activity change, negative = inhibition ([1]; Viability) was -17.1%.
With `CCOC(=O)Nc1cc(-c2ccc(C)c(NS(C)(=O)=O)c2)nn2c(C)nnc12` the Potency (Es-2) was 12.6 µM (active), the Potency (OV90) was 12.6 µM (active) and the Potency (PA-1) was 31.6 µM (active). For the same molecule, the Potency (SKOV3) was 7.08 µM (active).
In the case of `C=C1C(=O)OC2C1CCC(=C)C1CC(OC(C)=O)C(=C)C12` (centres undefined), the Potency (HeLa) is reported as “inactive”, the Potency (SKOV3) is reported as “inactive” and the Potency (Tov112D) is reported as “inactive”.
For `Nc1nccn2c(C3CCC(C(=O)O)CC3)nc(-c3cc4cccc(Cl)c4[nH]3)c12` (centres undefined), the Potency (Es-2) was 28.2 µM (active), the Potency (OV90) was 10 µM (active) and the Potency (PA-1) was 7.94 µM (active). For the same molecule, the Potency (SKOV3) was 3.16 µM (active) and the Potency (Tov-21-G) was 4.47 µM (active).
With `CCNC(=O)Nc1ccc(-c2nc3c(c(N4CCOC[C@@H]4C)n2)CCN(c2ncccn2)C3)cc1` the Potency (Hek293T) was 1 µM (active), the Potency (JEG-3) was “inactive” and the Potency (OV90) was 1.26 µM (active). For the same molecule, the Potency (PA-1) was 1.12 µM (active).
In the case of `C[C@@H](Oc1cc(-n2cnc3ccc(OC4CCN(C)CC4)cc32)sc1C(N)=O)c1ccccc1C(F)(F)F`, the Potency (PA-1) is reported as 0.316 µM (active).
For `N#Cc1cnc2cnc(NCc3cccnc3)cc2c1Nc1ccc(F)c(Cl)c1`, the Potency (HeLa) was “inactive” and the Potency (JEG-3) was “inactive”.
With `CCC1C(=O)N(C)c2cnc(Nc3ccc(C(=O)NC4CCC(N5CCN(CC6CC6)CC5)CC4)cc3OC)nc2N1C(C)C` (centres undefined) the Potency (PA-1) was 0.316 µM (active).
In the case of `O=C(Nc1ccc(S(=O)(=O)C(F)(F)F)cc1)C1=CCN(c2ncccc2C(F)(F)F)CC1`, the Potency (JEG-3) is reported as “inactive” and the Potency (Tov-21-G) is reported as “inactive”.
In the case of `Cn1c(=O)n(-c2ccc(C(C)(C)C#N)cc2)c2c3cc(C#Cc4cccnc4)ccc3ncc21`, the Potency (Hek293T) is reported as 0.0891 µM (active), the Potency (OV90) is reported as 0.224 µM (active) and the Potency (PA-1) is reported as 0.282 µM (active). For the same molecule, the Potency (Tov-21-G) was 0.158 µM (active).
With `C[C@@H]1C[C@@H]2O[C@H]2/C=C\C=C\C(=O)Cc2c(Cl)c(O)cc(O)c2C(=O)O1` the Potency (HeLa) was “inactive”, the Potency (JEG-3) was “inactive” and the Potency (PA-1) was 10 µM (active). The Potency (Tov112D) was “inactive”.
With `CCS(=O)(=O)N1CCN(c2ccc(Nc3ncc(C(N)=O)c(NC4CC4)n3)cc2)CC1` the Potency (JEG-3) was “inactive”, the Potency (OV90) was 12.6 µM (active) and the Potency (Tov112D) was “inactive”. For the same molecule, the Potency ([1]; HiBiT) was 1.98 µM (active) and the activity change, negative = inhibition ([1]; Viability) was 5.56%.
With `CCOc1cc2ncc(C#N)c(Nc3ccc(F)c(Cl)c3)c2cc1NC(=O)/C=C/CN(C)C` the Potency (Hek293T) was 25.1 µM (active), the Potency (OV90) was “inactive” and the Potency (SKOV3) was 0.398 µM (active). The Potency (Tov-21-G) was 1 µM (active), the Potency ([1]; HiBiT) was 1.98 µM (active) and the Potency ([1]; Viability) was 17.6 µM (active).
For `COC(=O)C1(C)c2[nH]c3ccccc3c2CCN1C(=O)CCl` (centres undefined), the Potency (OV90) was “inactive” and the Potency (Tov-21-G) was 22.4 µM (active).
For `CC(C)(C#N)c1ccc(N2C(=O)OCc3cnc4ccc(-c5cnc6ccccc6c5)cc4c32)cc1`, the Potency (Hek293T) was 12.6 µM (active), the Potency (JEG-3) was “inactive” and the Potency (PA-1) was 12.6 µM (active). The Potency (SKOV3) was 2.82 µM (active) and the Potency (Tov-21-G) was 10 µM (active).
